HCV inh – qHTS Assay for Inhibitors of Hepatitis C Virus (HCV). Potency, µM (highest dose often 41.8 µM), hits mostly inhibitors. 3.4% of 340,000 active. Huh7.5.1 HCVcc-Cre infection, luciferase reporter, 44 h
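Infectious HCV cell culture screen: compound-treated cells (1,000/well, pre-plated 4 h) are infected with HCVcc-Cre at roughly 0.5 moi and grown 44 h. Infection is quantified by luciferase signal after 15 min substrate incubation at room temperature.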
Vaccinia Venus – qHTS for Stage-Specific Inhibitors of Vaccinia Orthopoxvirus: Venus Reporter Primary qHTS. 0.46% of 330,000 active. Vaccinia virus Venus reporter expression, fluorescence. Potency, µM (highest dose often 36.5 µM), hits mostly inhibitors; calls by dose curve; tested in A549 cells; further: nearly all actives have a fitted effect of over 30% in size
Vaccinia mCherry – qHTS for Stage-Specific Inhibitors of Vaccinia Orthopoxvirus: mCherry Reporter Primary qHTS; Vaccinia virus mCherry reporter infection, fluorescence; 0.63% of 310,000 active; Potency, µM (highest dose often 36.5 µM), most hits filed as inhibitors; calls by dose curve; tested in A549 cells; further: nearly all actives have a fitted effect of over 35% in size
HCV confirm – qHTS Assay for Inhibitors of Hepatitis C Virus (HCV): Confirmation Assay for Cherry-picked Compounds | Potency, µM (series often up to 41.8 µM), actives largely listed as inhibitors | shares compounds with HCV inh | HCVcc-Cre infectious virus cell assay, luciferase, inhibition | 78% of 640 active | AID 720575, 2013; further: nearly all actives have a fitted effect of over 80% in size
HCV host tox – qHTS Assay for Inhibitors of Hepatitis C Virus (HCV): Cytotoxicity Counterscreen for Cherry-picked Compounds; shares compounds with HCV inh; HCV host cell line cytotoxicity counterscreen; Potency, µM (highest dose often 41.8 µM), actives largely listed as inhibitors; 22% of 640 active; AID 720576, 2013;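 further: 44 h compound exposure; nearly all actives have a fitted effect of over 55% in size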
Large screens that a line does not name were inactive (follow-up assays come after a bar, where shown). Only some compounds are listed: those with a hit (about 3.3% of all), similar ones and a draw of the others. Unless noted, the call rests on the fitted dose curve; in most records, active means well fitted curve in the direction sought with a large enough effect; inconclusive means small, poorly fitted or top-dose-only effect, or another doubt; inactive means no such curve, though single readings can be large; an effect the other way counts as inactive or inconclusive.

COc1ccc(Cl)cc1NC(=O)C(OC)c1ccccc1 (stereo not given)	HCV inh 6.3µM | HCV confirm 20µM | HCV host tox inactive
CCOC(=O)c1cccc(NC(=O)c2cc3sccc3n2C)c1	HCV inh 3.16µM (no result: Vaccinia Venus, Vaccinia mCherry) | HCV confirm 25µM | HCV host tox inactive
O=C(NC(Cc1c[nH]c2ccccc12)C(=O)Nc1ccc(OC(F)(F)F)cc1)c1cccs1 (stereo not given)	HCV inh inconclusive, Vaccinia mCherry inconclusive
CC1=NN(c2ccccc2)C(=O)/C1=C\C=C\c1ccccc1	HCV inh inconclusive
CC(OC(=O)c1c2c(nc3ccccc13)/C(=C\c1ccc3c(c1)OCO3)CCC2)C(=O)Nc1ccc(S(N)(=O)=O)cc1 (stereo not given)	HCV inh inconclusive
Cc1ccc(CCNC(=O)c2cc3c(s2)-c2c(C)cccc2OC3)cc1	none (no result: HCV inh)
CC(C)c1ccccc1NC(=O)Cn1c(/C=C/c2ccccc2)nc2ccccc21	none
CCOC(=O)C1=C(CC)Nc2ccccc2N=C1NC(=O)c1oc2ccccc2c1C	HCV inh inconclusive | HCV confirm 12.5µM | HCV host tox inactive
Cc1cc([N+](=O)[O-])ccc1NCc1ccccc1	none
CN=c1sc2c(n1C)C(=O)c1ccccc1C2=O	HCV inh inconclusive, Vaccinia Venus 3.98µM, Vaccinia mCherry 2.82µM | HCV confirm 31.5µM | HCV host tox 28µM
Cc1ccc(CSc2nc3ccc(NC(=O)CC(C)C)cc3s2)cc1	none (no result: HCV inh)
Cc1cc(Nc2ccccc2C(=O)O)n(-c2ccc([N+](=O)[O-])cc2)n1	none (no result: Vaccinia Venus, Vaccinia mCherry)
COc1cc(/C=C/C(=O)NC2CCCCC2)cc(OC)c1OC	HCV inh inconclusive | HCV confirm inconclusive | HCV host tox inactive
N#Cc1ccccc1OCC(O)CNCCNC(=O)Nc1ccccc1 (stereo not given)	none (no result: HCV inh)
CC(NC(=O)CCC(=O)Nc1ccccc1O)c1ccccc1 (stereo not given)	none
O=C(NCc1ccccc1)C(c1ccco1)N1CCN(C(=O)C2CCCO2)CC1 (stereo not given)	none (no result: HCV inh)
Cc1ccc(NC(=O)CN2C(=O)CC(c3ccco3)Sc3ccccc32)cc1Cl (stereo not given)	none (no result: HCV inh)
Cc1nn(C)c(Nc2ccc(Br)cc2)c1Br	HCV inh 3.55µM | HCV confirm 4.99µM | HCV host tox 8.87µM
Cc1ccc(-n2nc3c(N4CCC(C(=O)N5CCN(C)CC5)CC4)nnc(C)c3c2C)cc1	HCV inh 4.47µM (no result: Vaccinia Venus, Vaccinia mCherry) | HCV confirm 15.8µM | HCV host tox inactive
Cc1ccnc(NC(=O)c2cc([N+](=O)[O-])cc([N+](=O)[O-])c2)c1	Vaccinia mCherry inconclusive
O=S(=O)(c1cccnc1)N1CCn2cccc2C1c1ccccc1F (stereo not given)	none
O=C(c1cn(-c2ccccc2)nc1-c1cccc([N+](=O)[O-])c1)N1CCCCC1	HCV inh inconclusive | HCV confirm 11.2µM | HCV host tox inactive
COc1cccc(C2(CC(=O)N3CCC(c4nc5ccc(F)cc5[nH]4)CC3)CC(=O)N(C)C2=O)c1 (stereo not given)	none (no result: HCV inh)
COc1ccc(C(=O)NCc2cccnc2)cc1C(=O)NCc1cccnc1	none
Cc1cc(C)c(S(=O)(=O)NC2CC3CCC2C3)c(C)c1 (stereo not given)	none (no result: Vaccinia Venus, Vaccinia mCherry)
CC(=O)N1CCN(S(=O)(=O)c2cccc(C(=O)NNC(=O)Cn3nc(C)cc3C)c2)CC1	none (no result: Vaccinia Venus, Vaccinia mCherry)
Cc1cc2oc(C(=O)NCCc3ccc(S(N)(=O)=O)cc3)c(C)c2cc1C	HCV inh inconclusive | HCV confirm inconclusive | HCV host tox inactive
O=C(CN(Cc1ccccc1)C1=NCCS1)c1ccc(Cl)cc1	HCV inh 6.3µM (no result: Vaccinia Venus, Vaccinia mCherry) | HCV confirm 8.9µM | HCV host tox inactive
COc1ccc(COc2ccc(C3C(S(=O)(=O)c4ccccc4)CON3C)cc2OC)cc1 (stereo not given)	HCV inh inconclusive
O=C(Nc1ncc(Cc2ccc(SC(F)F)cc2)s1)c1ccccc1	HCV inh inconclusive, Vaccinia mCherry inconclusive | HCV confirm 14.1µM | HCV host tox 28µM
Cc1cccc(NC(=O)CSc2nnc(CNC(=O)c3c(F)cccc3Cl)o2)c1C	none (no result: HCV inh)
N=c1scc(-c2ccccc2)n1/N=C/c1ccco1	HCV inh inconclusive | HCV confirm 25µM | HCV host tox inactive
O=C(CCNS(=O)(=O)c1ccc2c(c1)CCCC(=O)N2)NCc1ccccc1Cl	none (no result: HCV inh)
CC(C)c1ccccc1NC(=O)Cn1c(-c2ccccc2Cl)nc2ccccc21	HCV inh 2.51µM | HCV confirm inconclusive | HCV host tox inactive
Cc1cccc(N2CCc3c2nc2ccccc2c3N)c1	HCV inh 8.91µM, Vaccinia mCherry inconclusive | HCV confirm 22.3µM | HCV host tox inactive
Cc1cc(S(=O)(=O)Nc2ccc3ccccc3c2)c(C)s1	HCV inh inconclusive (no result: Vaccinia Venus, Vaccinia mCherry) | HCV confirm 22.3µM | HCV host tox inconclusive
O=C(O)C(Cc1c[nH]c2ccccc12)NS(=O)(=O)c1ccc(Cl)c(C(F)(F)F)c1 (stereo not given)	none
CCOc1ccccc1CNC(=O)c1ccc(Sc2ccc(Cl)cc2)c(NC(C)=O)c1	HCV inh inconclusive | HCV confirm 12.5µM | HCV host tox inactive
CNc1ccc(-c2cccc(C(=O)N3CCOCC3)c2)cn1	none (no result: HCV inh)
Cn1c(-c2ccncc2)nc2ccccc21	none (no result: Vaccinia Venus, Vaccinia mCherry)
S=C(NCCCc1ccccc1)Nc1ccccc1	none
CC(C)Oc1ccc(C(=O)OCC(=O)N2CCCc3ccccc32)cc1	none
COc1ccc(CNC(=O)c2sc(=O)n(Cc3cc(C(C)=O)ccc3OC)c2C)cc1	none (no result: HCV inh)
O=C(N/N=C1\CCCc2c1[nH]c1ccc(Cl)cc21)c1ccncc1	HCV inh 3.16µM (no result: Vaccinia Venus, Vaccinia mCherry) | HCV confirm 8.87µM | HCV host tox inconclusive
Cc1cc(C)cc(C(=O)N2CC(=O)Nc3ccc(Br)cc3C2c2ccccc2)c1 (stereo not given)	Vaccinia mCherry inconclusive (no result: HCV inh)
CCOc1ccc(CCNC(=O)CSc2nnnn2-c2ccccc2Cl)cc1OCC	none (no result: HCV inh)
Cc1cnc2c(C)cccc2c1/C=C/c1ccc(N(C)C)cc1	none (no result: HCV inh)
CN(C)C(=O)c1cn(-c2ccccc2)nc1-c1cccc([N+](=O)[O-])c1	HCV inh inconclusive
Cc1cc(/C=C2\SC(=S)N(C)C2=O)c(C)n1-c1cccc(O)c1	HCV inh 4.47µM, Vaccinia mCherry inconclusive | HCV confirm 25µM | HCV host tox 25µM
CCN(Cc1ccccc1)C(=O)Cn1c(=O)n(-c2ccc(F)c(Cl)c2)c(=O)c2sc3ccccc3c21	none (no result: HCV inh)
C=CC[n+]1cccc2cccc(O)c21	none (no result: HCV inh)
COc1ccc(Cn2nnnc2CN2CCC(c3nc4ccccc4s3)CC2)cc1	HCV inh 25.1µM (no result: Vaccinia Venus, Vaccinia mCherry)
CC(=C(CCOP(=O)(O)O)SC(=O)c1ccccc1)N(C=O)Cc1cnc(C)nc1N	none (no result: HCV inh)
O=C(Nc1ccc(F)cc1F)NC1CCN(S(=O)(=O)c2ccc(F)cc2)CC1	none

High-throughput results: PubChem, National Center for Advancing Translational Sciences (NCATS)
